High-throughput results from PubChem.
Shown is part of a subset that was picked to be rich in hits.
Dicer processing: blocks human Dicer maturation of pre-miR-21; Q9UPY3; cat-ELCCA pre-miR-21 Dicer processing, chemiluminescence; stronger effect = higher value; z-score at 25 µM; hit rate 6% among 47,000; in the data active = z-score above about 3, passing the limit was not always enough;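 also: plate controls were vehicle for no effect and no enzyme for full effect; higher signal means more uncleaved substrate so more Dicer inhibition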
The depositor's hits bear a star.

SMILES	Dicer processing
CC(=O)NC(Nc1cccc(C(F)(F)F)c1)(C(F)(F)F)C(F)(F)F	1.12
COc1cccc(C(Nc2cc(C)ccn2)c2ccc3cccnc3c2O)c1 (stereo unspecified)	7.68
Cc1ccc(-c2cnc(NCc3ccc(Cl)cc3)n2C)cc1	3.17*
O=C(NCc1cccs1)c1cc2n(n1)C(C(F)(F)F)CC(c1ccc(Cl)cc1)N2 (stereo unspecified)	0.44
O=C(CSc1nc2ccccc2nc1N1CCOCC1)N1CCOCC1	4.94*
CC1(C)CC(=O)C2=C(C1)NC1=C(C(=O)CC(C)(C)C1)C2c1ccc(Cl)c(Cl)c1	-0.56
O=C(CSC1=NCCS1)Nc1nccs1	3.97*
Cc1nc(C(F)(F)F)ccc1C(=O)N1CCSCC1	-0.12
CCCc1nn(C(=O)c2ccco2)cc1C(=O)OCC	2.58
O=C(c1ccc(Cl)cc1)n1ccc(-c2ccc(C#Cc3ccccc3)s2)n1	0.18
CCN(CCS(=O)(=O)c1ccccc1)S(=O)(=O)c1ccc(Cl)cc1	-4.44
CS(=O)(=O)c1ccc2nc(NC(=O)Cc3ccc(Br)cc3)sc2c1	5.28*
CCOC(=O)c1c(C)nn(-c2ccc(N)cc2)c1C	0.86
COc1ccc(COC(=O)C2=C(C)NC3=C(C(=O)CCC3)C2c2ccc3c(c2)OCO3)cc1 (stereo unspecified)	0.95
Clc1cccc(SCc2cccc3ccccc23)c1Cl	-0.02
CC(=O)NC(Nc1cccc(F)c1)(C(F)(F)F)C(F)(F)F	-0.69
CCCCN1C(=O)N(c2nnc(C(C)(C)C)s2)C(O)C1c1ccc(Cl)c(Cl)c1 (stereo unspecified)	-0.24
CCOC(=O)/C(C#N)=C(\NC)SC	1.32
CCOC(=O)C1=C(N)Oc2cc(O)ccc2C1c1ccccc1 (stereo unspecified)	0.12
Cc1ccc(NC(=O)Oc2ccc(F)cc2Cl)cc1Cl	0.19
O=C1CC(NCCc2c[nH]c3ccccc23)C(=O)N1c1ccccc1 (stereo unspecified)	0.28
CC(C)(C)OC(=O)NCCNc1ccc(C(F)(F)F)cc1N1C(=O)CC2(CCCC2)C1=O	-1.13
Cc1ccc(C(=O)/C=C/Nc2ccc(Cl)cc2)cc1	1.26
CSc1sc(C#N)c2c1/C(=N/OC(C)=O)CCC2	-1.02
CC1=C(C(=O)OC(C)C)C(c2cccc(OCc3ccccc3)c2)n2ncnc2N1 (stereo unspecified)	0.32
SMILES	Dicer processing
CCOc1cc(C2c3c(oc4ccc(F)cc4c3=O)C(=O)N2Cc2ccc3c(c2)OCO3)ccc1O (stereo unspecified)	-0.8
O=c1cc(CSc2ccc(Cl)cc2)[nH]c2[nH]n(-c3ccccc3)c(=O)c12	5.36*
CC1CCC2C(=O)N(c3ccc(N4C(=O)C5CCC(C)CC5C4=O)cc3)C(=O)C2C1 (stereo unspecified)	2.83
CC1=C(C(=O)OCC(C)C)C(c2cccc(F)c2)C2=C(CC(c3cccs3)CC2=O)N1 (stereo unspecified)	0.24
CC1(C)CC(=O)C2=C(C1)c1c(ccc3ncccc13)NC2c1cccc(O)c1 (stereo unspecified)	0.35
O=C(O)CC1SC(c2cccc(Cl)c2)=NC1=O (stereo unspecified)	0.84
CSC1=N/C(=C/c2cccnc2)C(=O)N1CCOc1ccccc1Cl	1.06
Cc1oc2ccc(NS(=O)(=O)c3ccc(Cl)cc3)cc2c1C(=O)OC(C)C	1.67
N#Cc1cn(-c2ccccc2Cl)nc1N	-1.26
COc1ccc(Cl)cc1NC(=O)c1cc2nc(-c3ccco3)cc(C(F)(F)F)n2n1	-0.57
CCCCNc1nc2c(c(=O)[nH]c(=O)n2C)n1CCC(C)C	2.42
CCc1ccc(C(=O)/C=C/Sc2nc3ccc(C)cc3[nH]2)cc1	0.92
CCN(CC)C(=O)Cn1cnc2sc(C(=O)N3CC(C)CC(C)C3)c(C)c2c1=O (stereo unspecified)	-0.67
S=C(NN=C1CCCCCC1)Nc1ccccc1	2.64
Cn1c(NCc2ccccc2)nc2c1c(=O)n(Cc1ccc(F)cc1)c(=O)n2C	-0.3
O=C1/C(=C/c2ccc(Cl)cc2)COC/C1=C\c1ccc(Cl)cc1	-0.02
C/C(=N\NC(=S)Nc1ccc(C(C)C)cc1)c1ccco1	3*
